Assay outcomes: PubChem BioAssay, The Scripps Research Institute Molecular Screening Center
ASK1 inh – human ASK1 kinase inhibition, primary screen; AlphaScreen MKK6 phosphorylation by ASK1, luminescence; AID 1159602; inhibition, % at 7.44 µM; Q99683; 22,000 compounds, 0.99% hits; in the data active = inhibition above about 35%
ULK1 inh – human ULK1 kinase inhibition, primary screen. O75385. inhibition, % at 5.96 µM. AlphaScreen Atg13 phosphorylation by ULK1, luminescence. 30,000 compounds, 1.9% hits; in the data active = inhibition above about 43%
AlphaScreen intf – AlphaScreen optical interference dose response, ASK1 counter-screen; AID 1159604; IC50, µM; AlphaScreen TruHits beads, signal interference counterscreen; 220 compounds, 20% hits; shares compounds with ASK1 inh;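 active = IC50 of 10 µM or lower in the counterscreen; inactive = IC50 above 10 µM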;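 note: loss of AlphaScreen light from TruHits beads alone with no ASK1 enzyme present; potency of signal reduction so a low IC50 flags an assay artifact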
Hits are given with their value; n = inactive; x = no result given; ! = a repeat was not active. In the library only some 2.4% were active in any assay of this set; here they are far more common.

SMILES | ASK1 inh | ULK1 inh | AlphaScreen intf
Cc1nc(NCc2ccncc2)cc(-c2cncc(Br)c2)n1 | x | n | x
Cc1ncn(-c2ccc(Nc3ncc4cccc(-c5ccnc(N6CCOCC6)c5)c4n3)cc2)n1 | n | n | x
COc1ccc(CCNc2ccnc(Nc3cccc(N(C)C)c3)n2)cc1 | 38.0 | n | n
NC(=O)c1ccc(Nc2ncc(Cl)c(-c3ccccc3)n2)cc1 | n | n | x
c1ccc(Nc2nc(NCCOc3ccccc3)c3ncn(C4CCCCC4)c3n2)cc1 | n | n | x
CCCNc1cc(C)nc(N2CCN(Cc3ccc4c(c3)OCO4)CC2)n1 | n | n | x
COc1cc(N2CCOCC2)ccc1Nc1cc(Nc2cccc3c2C(=O)N(C)C3)c(C(F)(F)F)cn1 | n | n | x
Cc1ccc(-c2ncn(-c3ccc(Nc4ncc5ccc(-c6cnn(C)c6)nc5n4)cc3)n2)cn1 | n | n | x
CNC(=O)c1ccccc1Nc1cc(NC(=O)CCc2ccccc2)ncc1C(F)(F)F | n | n | x
Cc1cccc2nc3c(c(=O)n12)CN(C(=S)Nc1ccccc1)CC3 | x | n | x
Cn1cc(-c2ccc3cnc(Nc4ccc(-c5ccc(N6CCOCC6)nc5)cc4)nc3c2Cl)cn1 | 38 | 43 | n
Cc1noc(C)c1-c1ncc(C(=O)Nc2ccccc2)s1 | n | n | x
O=C(NCCO)C1CCN(c2ccc(N3CCCC3CO)nn2)CC1 (stereo not drawn) | n | n | x
COc1cc2nc(Nc3ccc(-n4ccnc4)cc3)nc(Nc3ccc4c(c3)OCO4)c2cc1OC | 49 | n | n
FC(F)(F)c1ccc(Cn2cnc3c(Nc4ccc(N5CCOCC5)cc4)nc(N4CCN(Cc5ccc6c(c5)OCO6)CC4)nc32)cc1 | 48 | n | n
Cc1nn(C)c(C)c1-c1nccc(NCCCN2CCCC2=O)n1 | n | n | x
CCN(CC)c1nc(NCc2nc3ccccc3[nH]2)nc(Nc2nccc3ccccc23)n1 | n | n | x
COc1ccc(CCNc2nc(Nc3ccc(C(F)(F)F)cc3)nc3c2ncn3-c2ccsc2)cc1 | n | n | x
CC(C)c1nc2ccc(-c3cnn(C)c3)cc2c(=O)[nH]1 | n | n | x
O=C1OCCN1c1ccc(Nc2nccc(-c3cncc(N4CCOCC4)c3)n2)cc1 | n | n | x
Cc1cccc(Nc2ccc3c(cnn3-c3cccc(C(=O)NCCN4CCN(CC5CC5)CC4)c3)c2)c1Cl | 36 | n | n
CC1CN(C(=O)c2ccc(COc3cccc4c3OC(C)(C)C4)cc2)CC(C)O1 (stereo not drawn) | x | n | x
CCCNc1nc(NCc2cccnc2)nc2nc[nH]c12 | n | n | x
COc1cc2nc(Nc3ccc(N4CCOCC4)cc3)nc(NCc3ccccc3)c2cc1OC | 41 | n | n
Cc1cncc2cccc(NC3CCN(C(=O)[C@H](C)O)CC3)c12 | n | n | x
SMILES | ASK1 inh | ULK1 inh | AlphaScreen intf
COc1cc(Nc2nc(NC3CC3)c3ncn(-c4ccccc4)c3n2)cc(OC)c1OC | n | n | x
COc1ccc(CC(=O)Nc2cc(Nc3ccccc3C(=O)NC[C@H](O)C(=O)N(C)C)ccn2)cc1 | n | n | x
Cc1ncn(-c2ccc(Nc3nccc(-c4ccc(S(C)(=O)=O)cc4)n3)cc2)n1 | n | n | x
COc1ccc(CCNC(=O)c2ccnc(Nc3cccc(N(C)C)c3)c2)cc1 | 40.7 | n | n
O=C(N/N=C\C=C\c1ccc(Br)cc1)c1ccc2c(c1)OCO2 | x | n | x
CN(C)c1cccc(Nc2nc(Nc3ccc4c(c3)OCO4)c3ncn(Cc4ccc(C(F)(F)F)cc4)c3n2)c1 | 50 | n | n
O=C(COc1ccc2ccccc2c1)NCc1ccncc1 | x | n | x
Cc1cc(NCCc2ccc(O)cc2)nc(N2CCN(Cc3ccc4c(c3)OCO4)CC2)n1 | 37 | n | n
c1cnc2ccc(Nc3nc(Nc4ccc(N5CCOCC5)cc4)c4[nH]cnc4n3)cc2c1 | 41 | n | n
CC(C)N(CCNc1ncnc2nc(N3CCN(Cc4ccc5c(c4)OCO5)CC3)[nH]c12)C(C)C | n | n | x
CC(C)n1cnc2c(Nc3ccccc3)nc(Nc3cnccn3)nc21 | n | n | x
COc1cc(Nc2nc(-c3ccc(C(N)=O)cc3)nc3c2ncn3C2CCCCC2)cc(OC)c1OC | 40 | n | n
c1ccc(CN2CCC(Nc3nc(N4CCOCC4)nc4nc[nH]c34)CC2)cc1 | n | n | x
C=CCN1CCN(c2c(NC(=O)c3ccc(Br)o3)cccc2C(F)(F)F)CC1 | n | n | x
Cn1ccc2cc(-c3cc(Nc4ccc(N5CCOCC5)cc4)nc(N)n3)ccc21 | 46 | n | n
COC(CNc1cc(-c2ccncc2)nc(-c2ccccn2)n1)OC | x | n | x
O=C(Nc1ccc2[nH]ncc2c1)c1cnccc1O[C@@H]1CCN(Cc2ccccc2)C1 | n | n | x
FC(F)(F)c1cc(-c2ccnc(Nc3ccc(N4CCOCC4)cc3)n2)cc(N2CCOCC2)c1 | 45 | n | n
FC(F)(F)c1ccc(Cn2cnc3c(Nc4ccc5c(c4)OCO5)nc(Nc4ccc(C(F)(F)F)cc4)nc32)cc1 | n | n | x
FC(F)(F)c1ccc(Cn2cnc3c(NC4CCN(Cc5ccccc5)CC4)nc(Nc4ccc(N5CCOCC5)cc4)nc32)cc1 | 40 | n | n
COc1ccc(CCNC(=O)c2ccc3nc(Nc4ccccn4)sc3c2)cc1 | n | n | x
FC(F)(F)c1ccc(Cn2cnc3c(Nc4ccc(N5CCOCC5)cc4)nc(N4CCN(c5ccccn5)CC4)nc32)cc1 | 38 | n | n
COc1ccc(-c2cc(N)nc(N)n2)cn1 | n | n | x
Cc1cccc2nc3c(c(=O)n12)CN(C(=O)Nc1ccccc1)CC3 | x | n | x
COc1ccc(CCNc2nc(Nc3cccc(N(C)C)c3)nc3c2ncn3C(C)C)cc1 | 37 | n | n
Clc1nccc(Nc2ccncn2)n1 | n | n | x
CN(C)c1cccc(Nc2nc(NCCc3ccc(O)cc3)c3ncn(C4CCCCC4)c3n2)c1 | 38 | n | n
COc1cc2nc(Nc3cccc(N(C)C)c3)nc(NCc3ccccc3)c2cc1OC | n | n | x
